The full list was thinned out, with hits kept by preference.
LmPK inhibitor: inhibitors of Leishmania mexicana pyruvate kinase | Q27686 | purified LmPK, Kinase-Glo ATP luminescence, 1 h | Potency, µM (titrated, usually from 57.5 µM), for inactives: at the top dose activity change, negative = inhibition, most hits filed as inhibitors | 290,000 tested, 0.37% active; further: potency means the concentration at half of the fitted maximal effect; on the % scale 0 is the no-effect control and ±100 the full control effect
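Screened at intermediate enzyme activity to detect both inhibitors and activators: LmPK at 0.1 nM, with a 0.5 nM enzyme column as activation reference. PEP 0.5 mM, ADP 0.1 mM; ATP detected by luminescence after 1 h.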
Shiga toxin inh: blocks Shiga toxin action in Vero cells; Vero cells, Shiga toxin protein synthesis inhibition reporter; inhibition, % at 38.7 µM; 290,000 tested, 9.2% active; in the data active means inhibition mostly above about 28%, no sharp cut-off; inactive means mostly below about 43%; further: 0% is about no effect
Tb PYK inh: T. brucei pyruvate kinase inhibition; Q57TT1; TbPYK enzyme, Kinase-Glo Plus ATP luminescence, 45 min; Potency, µM (top dose mostly 76.8 µM), without a hit: at the highest dose activity, negative = inhibition, hits mostly inhibitors; 410,000 tested, 0.12% active; AID 624173; further: potency means the concentration at half of the fitted maximal effect; on the % scale 0 is the no-effect control and ±100 the full control effect; nearly all actives have a fitted effect of over 50% in size
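Readout: single end-point luminescence (Kinase-Glo Plus, 10 min). Reaction conditions were TbPYK/substrate plus 130 uM ADP, 45 min at RT, pH 7.2 TEA buffer. No-enzyme wells served as controls, and data were normalized before concentration-response fitting.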
Cycloheximide cs: counter-screen for Shiga toxin inhibitors: cycloheximide protein synthesis inhibition | cell reporter, cycloheximide protein synthesis inhibition counterscreen | max response, % | 300,000 tested, 12% active; in the data active means max response mostly above about 13%, no sharp cut-off; inactive means mostly below about 14%; further: read at 38.3 µM for the half of the compounds with a filed dose; 0% is about no effect
FBPA Giardia inh: blocks Giardia fructose-bisphosphate aldolase activity | purified Giardia FBPA | AID 2451 | 290,000 tested, 0.71% active | Potency, µM (highest dose often 59.6 µM), for inactives: top-dose activity, negative = inhibition, usual class: inhibitors; further: potency means the concentration at half of the fitted maximal effect; on the % scale 0 is the no-effect control and ±100 the full control effect; nearly all actives have a fitted effect of over 55% in size
Target sequence (A8B2U2 whole entry, looked up): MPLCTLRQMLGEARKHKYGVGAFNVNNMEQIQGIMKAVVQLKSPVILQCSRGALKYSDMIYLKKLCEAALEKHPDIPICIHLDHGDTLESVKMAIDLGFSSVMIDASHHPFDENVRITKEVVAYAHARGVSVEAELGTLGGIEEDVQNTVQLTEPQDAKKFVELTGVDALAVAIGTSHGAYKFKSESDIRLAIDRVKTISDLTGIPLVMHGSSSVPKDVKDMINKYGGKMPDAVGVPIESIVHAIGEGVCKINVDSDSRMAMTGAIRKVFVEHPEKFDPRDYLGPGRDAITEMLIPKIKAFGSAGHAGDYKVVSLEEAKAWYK
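40 nM FBPA preincubated 10 min at RT with compound (up to 57.5 uM final), then substrate plus GAPDH/TPI/NAD/arsenate coupling and diaphorase/resazurin added. Fluorescence read after 20 min at RT, 525/598 nm.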
Sm TGR inh: inhibitors of Schistosoma mansoni thioredoxin glutathione reductase; Q962Y6; purified TGR, DTNB reduction, TNB absorbance 405 nm; Potency, µM (highest dose often 114 µM), without a hit: top-dose activity change, negative = inhibition, usual class: inhibitors; 360,000 tested, 3% active; AID 485364; further: potency means the concentration at half of the fitted maximal effect; on the % scale 0 is the no-effect control and ±100 the full control effect; nearly all actives have a fitted effect of over 60% in size
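TGR 20 nM + NADPH 100 uM (dispensed conc.), cpd preinc 15 min RT; start with NADPH (500 uM addition) then DTNB (15 mM addition). Kinetic TNB absorbance, 405 nm filter. Four-parameter Hill fit across titration.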
Active calls of the source: *; ? = inconclusive; / = not tested or not shown; [ ] = dose if it differs, or a comment. Unless noted, the call rests on the fitted dose curve; in most records, active means well fitted curve in the direction sought with a large enough effect; inconclusive means small, poorly fitted or top-dose-only effect, or another doubt; inactive means no such curve, though single readings can be large; an effect the other way counts as inactive or inconclusive.

SMILES	LmPK inhibitor	Shiga toxin inh	Tb PYK inh	Cycloheximide cs	FBPA Giardia inh	Sm TGR inh
CCC1CC=CC2C1C(=O)N(Cc1ccccc1)C2c1cc(C)ccc1F (centres undefined)	/	5	/	-7	-1%	/
COc1cc(/C=N/NC(=O)c2ccc(COc3cc(C)ccc3C(C)C)cc2)cc(OC)c1O	0%	20*	-7%	34*	-1%	-7%
Cn1nc(C(=O)N2CCN(C(c3ccccc3)c3ccccc3)CC2)c2ccccc2c1=O	-2%	-4	2%	-2	7%	11%
CC(C)Cn1c(/C=N/Nc2nc3ccccc3[nH]2)nc2ccccc21	0%	12	-5%	7	22%	-22%
Cc1cccn2c(=O)c(/C=C(\C#N)C(N)=O)c(Oc3ccccc3)nc12	-8%	-14	-23%	-2	-14%	32µM*
COC(=O)C1=COC(C)C2CN3CCc4c([nH]c5ccccc45)C3CC12 (centres undefined)	-2%	3	-16%	-2	-18%	79µM*
COc1ccc(OC)c(NC(=O)CSc2cn(CC(=O)N3CCOCC3)c3ccccc23)c1	/	/	-9%	/	/	5%
COc1ccc(CCOC(=O)c2ccc(NC(=O)CC#N)cc2)cc1	-10%	30	-3%	41*	/	-9%
CCOc1ccc(CNC(=O)CCCn2c(=O)c3cccn3c3ccccc32)cc1	/	/	-3%	/	/	0%
CC(C)(C)NC(=O)C(c1ccc(Cl)cc1)N(Cc1ccco1)C(=O)CCl (centres undefined)	0%	-4	-14%	-1	-19%	11µM*
O=C(Cn1cnc2ccccc2c1=O)NCCC(=O)Nc1ccc2c(c1)OCCO2	-3%	35	0%	4	1%	8%
CCC1CCCCN1C(=O)CCCc1ccccc1 (centres undefined)	-1%	70*	-3%	35*	11%	9%
COCC(C)NC(=O)COCc1cc(-c2ccc3c(c2)OCO3)on1 (centres undefined)	10%	-6	6%	-3	0%	-1%
COc1ccc(COC(=O)CCS(=O)(=O)c2ccc(C)cc2)cc1	/	/	-1%	/	/	-20%
COc1cccc(N2CC(NC(=O)c3cccc(OC)c3OC)CC2=O)c1 (centres undefined)	/	/	3%	/	/	4%
CC1=C(C(=O)Nc2ccccn2)C(c2ccc(Cl)cc2Cl)NC(=S)N1 (centres undefined)	-3%	111*	-1%	35*	0%	2%
Nn1c(Cc2ccccc2)nc2sc3c(c2c1=O)CCC3	7%	-19	0%	2	-1%	8%
O=C(Nc1ccc(N2CCOCC2)cc1)c1csc(COCCO)n1	/	/	0%	/	/	/
COC(=O)[C@@H]1O[C@@H](c2c(OC)c(OC)c(C)c(OC)c2OC)[C@H](C)[C@@H](O)[C@@H]1C	/	/	/	/	1%[12.9 µM]	/
O=C(CSc1ncnc2ccccc12)c1ccc2c(c1)OCCO2	1%	185*	2%	46*	-7%	6%
COc1ccc(-n2nc3c(c2NC(=O)COc2ccccc2OC)CS(=O)(=O)C3)cc1	/	/	8%	/	/	/
C/C(=N\OCc1ccccc1)c1c(O)cc(C(C)C)n(-c2ccccc2)c1=O	0%	-6	3%	1	10%	-8%
COC(=O)c1ccc(C2Nc3ccc(/C(C)=N/NC(=O)C(OC)c4ccccc4)cc3C3C=CCC32)cc1 (centres undefined)	-6%	1	?	-4	/	7.9µM*
N#Cc1c(NC(=O)c2cnccn2)sc2c1CCCC2	-8%	75*	-6%	66*	?	-4%
CC(=O)N=c1cccc(NC(C)=O)n1O	-4%	12	-3%	-2	2%	1%
SMILES	LmPK inhibitor	Shiga toxin inh	Tb PYK inh	Cycloheximide cs	FBPA Giardia inh	Sm TGR inh
CCCCCn1c(=O)c(C(=O)Nc2ccccc2S(N)(=O)=O)c(O)c2ccccc21	-4%	84*	-3%	17*	-6%	4%
O=C(Nc1cccnc1)c1cc(-c2cccc(Cl)c2)on1	-2%	-14	-11%	-2	-2%	0%
COC(=O)c1sc(N2C(=O)C(=O)/C(=C(/O)c3ccc(C)cc3)C2c2ccco2)nc1C (centres undefined)	1%	-4	-11%	1	-19%	7.1µM*
CCCCCC(=O)c1ccc(O)cc1O	8%	49*	-3%	32*	11%	36%
CC(=NC1CC1)C1=C(O)c2ccccc2C1=O	-9%	55*	0%	50*	-7%	-2%
N#Cc1nc(-c2cccc3ccccc23)oc1NCC1CCCO1 (centres undefined)	-1%	65*	-2%	52*	-17%	13%
OC(COc1ccc(Cl)cc1)CSc1ccccn1 (centres undefined)	-1%	21	3%	27*	-4%	-6%
COc1ccccc1C(=O)NCC(=O)NNc1ncnc(N)c1[N+](=O)[O-]	-2%	34	/	23	?	6%
COc1ccc(CNC(=O)c2cc3cccc4c3n2CC(C)S4)cc1 (centres undefined)	/	/	1%[15.4 µM]	/	/	8%
COc1ccc2c(c1)c(N1CCCC1=O)c(C(=O)Nc1cc(C)c(Cl)cc1OC)n2C	/	/	1%	/	/	5%
Cc1ccc(CSc2nc(N)cc(N)n2)cc1	0%	/	2%	25*	0%	-7%
COc1cccc(-c2nnc(-c3ccccc3NC(=O)c3cccc(C(F)(F)F)c3)o2)c1	/	/	2%	/	/	-7%
CCOc1ccc(CN(C)C(=O)c2cccc(S(=O)(=O)N3CCCC3)c2)cc1OC	/	/	0%	/	/	?
Cc1cc(C(=O)CN2C(=O)NC3(CCCCC3)C2=O)c(C)n1Cc1ccco1	3%	89*	-4%	41*	0%	-11%
CCN(c1cc(C)cc(C)c1)S(=O)(=O)c1nnc(NC(=O)c2cccc(F)c2)s1	/	/	-4%	/	/	-5%
Cc1cccc(-c2noc(CN(C)C(=O)c3ccoc3C)n2)c1	1%	60*	1%	11	-9%	2%
CCN(CC)Cc1c(C(=O)N2CCc3ccccc3C2)nc2ccc(Cl)cn12	4%	-2	-2%	-3	-1%	-30%
Clc1ccc(-c2csc(N/N=C\c3cccnc3)n2)cc1	-2%	11	-9%	28*	-5%	-21%
Cc1cc(C)n(-c2nc3cc(Cl)c(Cl)cc3nc2Nc2ccc(F)cc2C)n1	/	/	4%	/	/	5%
COC(=O)c1ccccc1NC(=O)c1sc(N)nc1C	5%	13	2%	7	3%	3%
CCOc1ccc(N(CC(=O)Nc2ccccc2Cl)S(C)(=O)=O)cc1	1%	74*	0%	28*	1%	18%
OCCOCCn1c2ccccc2c2ccccc21	3%	-10	0%	-6	-2%	-5%
O=C(CS(=O)(=O)c1ccccc1)N1CCCCCC1	-7%	53*	1%	17*	-7%	-19%
COC(=O)c1cc(-c2c[nH]c3ccccc23)n[nH]1	7%	16	1%	10*	-1%	-3%
